Test results taken from PubChem BioAssay (EPA / NIEHS).
“And” between values parts separate entries of the source, which are not always exact repeats. Identical values can stand only once. Results filed as inconclusive are left out. More than one record can exist for a structure, and the calls need not agree. The source made the active and inactive calls. How the source made its calls, unless noted: active means hit-call score of the fitted dose curve at least 0.9, where 1 is the maximum; inconclusive means response in the unintended direction; inactive means score below 0.9.

What was measured:
[1] = molecular target: zebrafish Estrogen Receptor (ER1), esr1 (gene 259252) (UniProt P57717); test: ATG_zfER1_XSP2: Attagene TRANS-FACTORIAL Multi-Species (XSP2) HepG2 Assay for zebrafish Estrogen Receptor (ER1) (AID 2283816)
Chain of zebrafish Estrogen Receptor (ER1), esr1 (gene 259252) (P57717 whole entry, looked up, the tested form may be a part): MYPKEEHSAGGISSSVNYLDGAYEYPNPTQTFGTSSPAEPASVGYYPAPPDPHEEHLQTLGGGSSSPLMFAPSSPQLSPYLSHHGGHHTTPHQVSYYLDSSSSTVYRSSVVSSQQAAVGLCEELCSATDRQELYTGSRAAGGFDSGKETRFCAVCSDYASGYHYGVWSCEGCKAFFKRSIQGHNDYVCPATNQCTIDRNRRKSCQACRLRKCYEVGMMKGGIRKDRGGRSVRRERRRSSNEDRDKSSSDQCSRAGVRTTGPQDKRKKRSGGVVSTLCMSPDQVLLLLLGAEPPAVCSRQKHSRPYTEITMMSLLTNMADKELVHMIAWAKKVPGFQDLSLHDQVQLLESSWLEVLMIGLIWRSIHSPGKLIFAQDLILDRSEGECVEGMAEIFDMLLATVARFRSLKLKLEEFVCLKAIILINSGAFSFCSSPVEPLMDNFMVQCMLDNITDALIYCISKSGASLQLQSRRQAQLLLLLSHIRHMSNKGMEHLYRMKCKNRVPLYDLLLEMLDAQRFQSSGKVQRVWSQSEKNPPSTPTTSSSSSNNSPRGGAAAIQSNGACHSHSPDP
Summary of the method: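 After 24 h compound exposure, RNA from transfected HepG2 cells was reverse-transcribed and reporter transcripts resolved by capillary electrophoresis. The TRANS format reads exogenous zebrafish ER1-Gal4 chimera activity on GAL4-UAS elements; gain of signal against DMSO.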

[2] = molecular target: chicken Estrogen Receptor (ERa), ESR1 (gene 396099) (UniProt P06212); test: ATG_chERa_XSP2: Attagene TRANS-FACTORIAL Multi-Species (XSP2) HepG2 Assay for chicken Estrogen Receptor (ERa) (AID 2283817);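 further: actives raise reporter signal above DMSO so AC50 reflects ER activation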
Chain of chicken Estrogen Receptor (ERa), ESR1 (gene 396099) (P06212 whole entry, looked up, the tested form may be a part): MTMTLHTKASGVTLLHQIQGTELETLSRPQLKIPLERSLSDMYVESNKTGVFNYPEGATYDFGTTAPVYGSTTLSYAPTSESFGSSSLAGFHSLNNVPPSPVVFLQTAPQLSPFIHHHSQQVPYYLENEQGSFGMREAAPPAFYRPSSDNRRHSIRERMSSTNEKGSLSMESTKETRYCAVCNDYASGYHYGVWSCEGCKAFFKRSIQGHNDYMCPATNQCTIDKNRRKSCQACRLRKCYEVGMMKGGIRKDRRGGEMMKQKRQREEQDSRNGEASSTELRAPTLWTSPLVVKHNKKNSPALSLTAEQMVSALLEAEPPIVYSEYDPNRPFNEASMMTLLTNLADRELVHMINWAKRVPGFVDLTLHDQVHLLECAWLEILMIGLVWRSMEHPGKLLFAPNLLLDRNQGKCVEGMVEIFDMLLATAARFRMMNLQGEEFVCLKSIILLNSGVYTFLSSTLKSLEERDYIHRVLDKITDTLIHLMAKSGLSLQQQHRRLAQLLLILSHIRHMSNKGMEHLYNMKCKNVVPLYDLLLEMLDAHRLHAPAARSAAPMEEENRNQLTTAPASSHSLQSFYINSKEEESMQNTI
Summary of the method: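 Readout: fluorescent reporter-transcript fragments resolved by capillary electrophoresis after RT-PCR and HpaI cut. Chicken ERa-Gal4 fusion in transiently transfected HepG2, dosed for 24 h; activity taken as increase over DMSO baseline.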

[3] = tested on: zebrafish Estrogen Receptor (ER2a), gene 317734; test: ATG_zfER2a_XSP2: Attagene TRANS-FACTORIAL Multi-Species (XSP2) HepG2 Assay for zebrafish Estrogen Receptor (ER2a) (AID 2283818);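 further: hits raise reporter mRNA so AC50 reflects activation of zebrafish ER2a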
Summary of the method: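 Multiplexed trans-reporter readout: RT-PCR then capillary electrophoresis of reporter transcripts after 24 h compound treatment. Human HepG2 carries transfected zebrafish ER2a-Gal4 chimera; 3 nM 6-alpha-fluorotestosterone plus 1.5 nM norgestrel present. Induction scored against DMSO.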

[4] = tested on: frog Estrogen Receptor (ER), gene 398734; test: ATG_frER1_XSP2: Attagene TRANS-FACTORIAL Multi-Species (XSP2) HepG2 Assay for frog Estrogen Receptor (ER) (AID 2283821);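 further: hits raise reporter mRNA above DMSO baseline so potency means agonist or activator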
Summary of the method: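 Reporter mRNA induction, detected as fluorescence after RT-PCR and capillary electrophoresis, is the endpoint; activity is fitted upward against DMSO. Cells are human liver HepG2 carrying transfected NR-Gal4 chimeras with GAL4-UAS-driven reporters, harvested 24 h post-dosing.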

[5] = tested on: zebrafish Estrogen Receptor (ER2b), gene 317733; test: ATG_zfER2b_XSP2: Attagene TRANS-FACTORIAL Multi-Species (XSP2) HepG2 Assay for zebrafish Estrogen Receptor (ER2b) (AID 2283823);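 further: fitted upward as reporter gain over DMSO so potency reflects activation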
Summary of the method: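 Read-out: fluorescent reporter mRNA, measured by RT-PCR then capillary electrophoresis after HpaI digestion. HepG2 cells carried transiently transfected multi-reporter TRANS constructs (NR-Gal4 chimeras); 24 h chemical exposure; activity scored upward versus DMSO control.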

[6] = ATG_M_32_XSP2: Attagene TRANS-FACTORIAL Multi-Species (XSP2) HepG2 Assay for M19 Transcription Factor (Internal Marker) (AID 2283826)
Summary of the method: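 HepG2 cells transiently transfected with GAL4-UAS reporter transcription units, dosed with compound for 24 h in presence of 3 nM 6-alpha-fluorotestosterone and 1.5 nM norgestrel; reporter mRNA quantified by RT-PCR, FAM labelling, HpaI digestion and capillary electrophoresis.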

[7] = tested on: frog Estrogen Receptor (ER2), gene 100174814; test: ATG_frER2_XSP2: Attagene TRANS-FACTORIAL Multi-Species (XSP2) HepG2 Assay for frog Estrogen Receptor (ER2) (AID 2283828)
Summary of the method: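 Cells were transfected with reporter constructs under GAL4-UAS control, dosed with chemicals for 24 h, then lysed for RNA; the frog ER2-driven reporter mRNA was quantified by capillary electrophoresis of labeled PCR fragments, with activity fitted upward from DMSO.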

[8] = molecular target: mouse Peroxisome Proliferator-activated Receptor gamma (PPARg), Pparg (gene 19016) (UniProt P37238); test: ATG_mPPARg_XSP2: Attagene TRANS-FACTORIAL Multi-Species (XSP2) HepG2 Assay for mouse Peroxisome Proliferator-activated Receptor gamma (PPARg) (AID 2283830);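 further: hits are gains in reporter mRNA above DMSO so AC50 marks activation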
Chain of mouse Peroxisome Proliferator-activated Receptor gamma (PPARg), Pparg (gene 19016) (P37238 whole entry, looked up, the tested form may be a part): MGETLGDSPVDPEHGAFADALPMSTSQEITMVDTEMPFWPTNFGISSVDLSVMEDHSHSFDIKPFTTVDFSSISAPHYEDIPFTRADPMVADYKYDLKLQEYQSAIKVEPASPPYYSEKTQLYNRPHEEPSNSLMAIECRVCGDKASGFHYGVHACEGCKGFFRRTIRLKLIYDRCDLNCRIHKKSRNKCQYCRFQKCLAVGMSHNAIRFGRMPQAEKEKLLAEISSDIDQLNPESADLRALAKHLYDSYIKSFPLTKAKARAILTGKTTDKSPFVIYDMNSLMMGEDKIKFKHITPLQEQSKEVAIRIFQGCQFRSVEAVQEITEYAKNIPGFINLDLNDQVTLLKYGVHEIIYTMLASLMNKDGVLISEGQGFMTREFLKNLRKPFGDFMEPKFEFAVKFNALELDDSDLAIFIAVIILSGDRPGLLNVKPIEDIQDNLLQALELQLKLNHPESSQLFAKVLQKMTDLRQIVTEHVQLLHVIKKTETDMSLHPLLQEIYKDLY
Summary of the method: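 Multiplexed TRANS reporter readout: after 24 h chemical exposure of transfected HepG2 cells (with 3 nM 6-alpha-fluorotestosterone, 1.5 nM norgestrel present), RNA reverse-transcribed, amplified, 6-FAM-labelled and resolved by capillary electrophoresis; mouse PPARg-Gal4 induction scored against DMSO.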

[9] = molecular target: Nuclear receptor subfamily 1 group I member 2 (Mus musculus) (UniProt O54915); test: ATG_mPXR_XSP2: Attagene TRANS-FACTORIAL Multi-Species (XSP1) HepG2 Assay for mouse Pregnane X Receptor (PXR) (AID 2283831)
Chain of Nuclear receptor subfamily 1 group I member 2 (Mus musculus) (O54915 whole entry, looked up, the tested form may be a part): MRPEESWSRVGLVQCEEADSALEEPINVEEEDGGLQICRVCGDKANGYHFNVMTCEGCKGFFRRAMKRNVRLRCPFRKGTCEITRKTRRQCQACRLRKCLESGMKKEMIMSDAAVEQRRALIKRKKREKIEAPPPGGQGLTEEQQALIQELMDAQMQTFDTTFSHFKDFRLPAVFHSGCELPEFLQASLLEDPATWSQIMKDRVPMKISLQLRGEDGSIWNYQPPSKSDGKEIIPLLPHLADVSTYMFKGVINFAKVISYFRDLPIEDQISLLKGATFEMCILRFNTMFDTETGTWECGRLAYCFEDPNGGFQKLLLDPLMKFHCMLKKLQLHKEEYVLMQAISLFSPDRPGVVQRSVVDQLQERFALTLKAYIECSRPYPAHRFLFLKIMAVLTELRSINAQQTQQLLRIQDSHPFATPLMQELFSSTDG
Summary of the method: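 HepG2 cells transiently transfected with GAL4-UAS reporter units expressing chimeric NR-GAL4 proteins; reporter mRNA measured 24 h after dosing by RT-PCR with 6-FAM labelling and capillary electrophoresis, gain of signal relative to DMSO.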

[10] = molecular target: zebrafish Thyroid Hormone Receptor alpha (TRa), thraa (gene 30670) (UniProt Q98867); test: ATG_zfTRa_XSP2: Attagene TRANS-FACTORIAL Multi-Species (XSP1) HepG2 Assay for zebrafish Thyroid Hormone Receptor alpha (TRa) (AID 2283832);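 further: actives raise zebrafish TRa-Gal4 reporter transcript above DMSO baseline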
Chain of zebrafish Thyroid Hormone Receptor alpha (TRa), thraa (gene 30670) (Q98867 whole entry, looked up, the tested form may be a part): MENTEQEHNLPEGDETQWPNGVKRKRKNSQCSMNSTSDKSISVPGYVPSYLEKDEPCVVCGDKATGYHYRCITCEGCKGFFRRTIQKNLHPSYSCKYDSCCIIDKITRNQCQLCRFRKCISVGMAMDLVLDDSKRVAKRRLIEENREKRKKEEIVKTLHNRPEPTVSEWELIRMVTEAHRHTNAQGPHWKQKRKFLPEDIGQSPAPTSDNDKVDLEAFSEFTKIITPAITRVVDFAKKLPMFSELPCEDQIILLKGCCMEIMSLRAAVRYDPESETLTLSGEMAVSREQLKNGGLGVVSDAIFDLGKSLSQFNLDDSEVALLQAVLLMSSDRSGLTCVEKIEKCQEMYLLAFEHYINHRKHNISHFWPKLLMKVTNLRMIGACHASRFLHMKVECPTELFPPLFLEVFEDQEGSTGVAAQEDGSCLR
Summary of the method: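 Chimeric zebrafish TRa-Gal4 activity read in transfected human HepG2 as GAL4-UAS reporter transcripts, 24 h post-dose, via RT-PCR with labeled primer extension and capillary electrophoresis. Medium also carries 3 nM 6-alpha-fluorotestosterone and 1.5 nM norgestrel; DMSO baseline.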

[11] = tested on: zebrafish Peroxisome Proliferator-activated Receptor gamma (PPARg), gene 557037; test: ATG_zfPPARg_XSP2: Attagene TRANS-FACTORIAL Multi-Species (XSP2) HepG2 Assay for zebrafish Peroxisome Proliferator-activated Receptor gamma (PPARg) (AID 2283833);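 further: actives increase reporter signal over DMSO so AC50 reflects activation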
Summary of the method: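 HepG2 cells transiently transfected with GAL4-UAS reporter units expressing a zebrafish PPARg–GAL4 chimera; compound exposure 24 h. Reporter mRNA quantified by RT-PCR with fluorescent labelling and capillary electrophoresis; gain of signal fitted relative to DMSO baseline.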

[12] = tested on: turtle Thyroid Hormone Receptor, alpha (TRa), gene 101949057; test: ATG_trTRa_XSP2: Attagene TRANS-FACTORIAL Multi-Species (XSP1) HepG2 Assay for turtle Thyroid Hormone Receptor, alpha (TRa) (AID 2283834);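 further: hits raise reporter mRNA over the DMSO baseline so AC50 marks activators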
Summary of the method: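 HepG2 cells transiently transfected with multiplexed GAL4-UAS reporter units expressing chimeric NR-Gal4 proteins were dosed for 24 hours. Reporter mRNA was quantified by RT-PCR with 6-FAM labelling and capillary electrophoresis, gain of signal scored against DMSO.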

[13] = ATG_M_61_XSP2: Attagene TRANS-FACTORIAL Multi-Species (XSP2) HepG2 Assay for M61 Transcription Factor (Internal Marker) (AID 2283835; active means hit-call score of the fitted dose curve at least 0.9, where 1 is the maximum; inactive means score below 0.9;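 further: active means a rise in signal above the DMSO baseline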)
Summary of the method: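 Transient MRTU transfection of human HepG2; 24 h chemical dosing with 3 nM 6-alpha-fluorotestosterone + 1.5 nM norgestrel added for AR stimulation. RNA isolated, RT, PCR, FAM-labelled, HpaI cut, CE read. Positive direction vs DMSO.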

[14] = molecular target: Peroxisome proliferator-activated receptor gamma (Homo sapiens) (UniProt P37231); test: ATG_hPPARg_XSP2: Attagene TRANS-FACTORIAL Multi-Species (XSP2) HepG2 Assay for human Peroxisome Proliferator-activated Receptor gamma (PPARg) (AID 2283829);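 further: actives raise reporter mRNA above DMSO so AC50 reflects PPARg activation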
Chain of Peroxisome proliferator-activated receptor gamma (Homo sapiens) (P37231 whole entry, looked up, the tested form may be a part): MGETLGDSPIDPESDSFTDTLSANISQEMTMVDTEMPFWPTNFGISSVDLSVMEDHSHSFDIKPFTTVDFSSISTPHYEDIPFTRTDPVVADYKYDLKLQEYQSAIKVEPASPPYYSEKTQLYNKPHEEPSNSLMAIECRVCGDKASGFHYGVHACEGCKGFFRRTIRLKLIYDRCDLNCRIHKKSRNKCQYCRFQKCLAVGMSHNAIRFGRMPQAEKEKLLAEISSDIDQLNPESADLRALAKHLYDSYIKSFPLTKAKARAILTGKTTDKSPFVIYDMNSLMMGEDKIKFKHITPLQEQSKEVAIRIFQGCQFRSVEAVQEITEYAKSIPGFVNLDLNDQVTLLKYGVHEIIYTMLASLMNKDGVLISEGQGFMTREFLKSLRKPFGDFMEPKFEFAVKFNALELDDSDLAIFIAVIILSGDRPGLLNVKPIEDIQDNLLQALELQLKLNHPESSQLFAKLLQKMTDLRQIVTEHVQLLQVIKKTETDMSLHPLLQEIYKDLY
Summary of the method: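 HepG2 cells transiently transfected with multiplexed GAL4-UAS reporter units for chimeric NR-Gal4 receptors, dosed 24 h. Reporter mRNA quantified by RT-PCR, 6-FAM labeling, HpaI digestion and capillary electrophoresis; gain-of-signal fitted against DMSO baseline.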

[15] = tested on: turtle Androgen Receptor (AR), gene 101947425; test: ATG_trAR_XSP2: Attagene TRANS-FACTORIAL Multi-Species (XSP2) HepG2 Assay for turtle Androgen Receptor (AR) (AID 2283815)
Summary of the method: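 Reporter transcripts were quantified via RT-PCR and capillary electrophoresis and fitted upward against DMSO. Transiently transfected human HepG2 cells carrying NR-Gal4 chimeras were exposed 24 h, with 3 nM 6-alpha-fluorotestosterone plus 1.5 nM norgestrel added.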

[16] = tested on: chicken Androgen Receptor (AR), gene 422165; test: ATG_chAR_XSP2: Attagene TRANS-FACTORIAL Multi-Species (XSP2) HepG2 Assay for chicken Androgen Receptor (AR) (AID 2283819);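 further: hits raise reporter mRNA above DMSO so potency is for activation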
Summary of the method: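 Readout is reporter mRNA induction via RT-PCR/capillary electrophoresis after 24 h chemical exposure, positive direction relative to DMSO. Transiently transfected HepG2 express chimeric chicken AR–GAL4; AR stimulated by 3 nM 6-alpha-fluorotestosterone and 1.5 nM norgestrel.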

[17] = ATG_M_19_XSP2: Attagene TRANS-FACTORIAL Multi-Species (XSP2) HepG2 Assay for M32 Transcription Factor (Internal Marker) (AID 2283822)
Summary of the method: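 Internal background marker in a multi-species nuclear receptor TRANS panel: transfected HepG2 cells exposed 24 h, with 3 nM 6-alpha-fluorotestosterone and 1.5 nM norgestrel present. Readout is RT-PCR of reporter transcripts resolved by capillary electrophoresis, gain-of-signal versus DMSO.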

Measured: AC50

CCC(C)c1ccc(O)cc1 (centres undefined)
inactive: [6] | [9] | [10] | [11] | [12] | [13]
active: [1] 37.7 µM and 28.7 µM | [2] 6.12 µM and 3.68 µM | [3] 14.5 µM and 3.22 µM | [4] 5.13 µM and 19.8 µM | [5] 21 µM and 12.9 µM | [7] 9.87 µM and 3.44 µM | [8] 59.5 µM and 135 µM

c1ccc2c(c1)-c1cccc3cccc-2c13
active: [2] 27.7 µM | [5] 57.8 µM | [7] 33.4 µM and 25.2 µM | [14] 21.6 µM
inactive: [1] | [2] | [3] | [4] | [5] | [14] | [8] | [10] | [11] | [12] | [13]

CCCCOC(=O)c1ccccc1C(=O)OCc1ccccc1
active: [2] 46.7 µM | [3] 43.1 µM | [4] 80.4 µM | [5] 55.4 µM | [7] 24.7 µM | [8] 60.8 µM
not listed: [6] | [14] | [17]
inactive: all other assays above

CCCCC(CC)COC(=O)c1ccc(C(=O)OCC(CC)CCCC)c(C(=O)OCC(CC)CCCC)c1 (centres undefined)
inactive: [1] | [2] | [3] | [17] | [6] | [7] | [14] | [8] | [9] | [10] | [12]
active: [1] 57.8 µM | [4] 6.16 µM and 26.5 µM | [5] 100 µM and 34.2 µM | [7] 36.8 µM | [9] 100 µM

CC(C)(C)C(O)(CCc1ccc(Cl)cc1)Cn1cncn1 (centres undefined)
inactive: [1] | [2] | [3] | [4] | [17] | [6] | [7] | [14] | [8] | [10] | [11] | [12] | [13]
active: [3] 25.8 µM | [5] 132 µM and 61 µM | [9] 4.58 µM and 5.55 µM
